# Source: the supplement of paper PMC9135407
# Several values for one entry are separate records, joined by “and”; a condition that tells them apart may be missing. Equal values may be shown once. Where a name gives a salt, the structure may show the parent alone. Among all 5,800 compounds or so, about 620 (11%) showed activity.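 How the source made its calls: active = score above a cut-off or among the top three wells of a plate; in these data no inactive exceeds 0.85.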 Many of the other results were omitted from the sample, so actives are more common in it than they were.
# Tested on: primary human hepatic stellate cells (donor 1)
# Experiment: scaled lipid accumulation score (0 = DMSO-like, 1 = nortriptyline-like); higher = stronger HSC inactivation (lipid re-accumulation), active = hit call of the paper
# Conditions: 48 h
# [1] = library stock concentration: 10 mM
# [2] = library stock concentration: 6.2 mM
# [3] = library stock concentration: 3.33 mM
# [4] = library stock concentration: 1 mM
# [5] = library stock concentration: 5.1 mM
# [6] = library stock concentration: 13.5 mM
# [7] = library stock concentration: 80 uM
# [8] = library stock concentration: 400 uM
# [9] = library stock concentration: 2 mM
structure (smiles),measurement,setting,value
"OC[C@H]1O[C@@H](n2cnc3c(N[C@H]4CCC[C@@H]4O)ncnc32)[C@@H](O)C1O (stereo partly drawn) [Adenosine, N-(2-hydroxycyclopentyl)-, (1S-trans)- [CAS]]",scaled lipid accumulation score,[1],≤ 0 (inactive)
CN(C)CCCC1(c2ccc(F)cc2)OCc2cc(C#N)ccc21 (configuration not stated) [Citalopram hydrobromide],scaled lipid accumulation score,[1],0.259 (inactive) and 0.597 (inactive)
CN(C)CCCC1(c2ccc(F)cc2)OCc2cc(C#N)ccc21 (configuration not stated) [Citalopram],scaled lipid accumulation score,[2],0.446 (inactive) and 0.566 (inactive)
same,scaled lipid accumulation score,[1],0.51 (inactive)
CN(C)CCCC1(c2ccc(F)cc2)OCc2cc(C#N)ccc21 (configuration not stated) [Citalopram Hydrobromide],scaled lipid accumulation score,,≤ 0 (inactive)
Br.CN(C)CCCC1(c2ccc(F)cc2)OCc2cc(C#N)ccc21 (configuration not stated) [Citalopram hydrobromide],scaled lipid accumulation score,[1],0.952 (active)
CN(C)CCC[C@@]1(c2ccc(F)cc2)OCc2cc(C#N)ccc21 [Escitalopram],scaled lipid accumulation score,[2],0.197 (inactive)
CN(C)CCC[C@@]1(c2ccc(F)cc2)OCc2cc(C#N)ccc21,scaled lipid accumulation score,[1],0.614 (inactive)
CN(C)CCC[C@@]1(c2ccc(F)cc2)OCc2cc(C#N)ccc21 [Escitalopram Oxalate],scaled lipid accumulation score,[3],≤ 0 (inactive)
same,scaled lipid accumulation score,[1],0.644 (inactive)
"CCCCCCCCC#CCC#CCC#CCCCC(=O)O [5,8,11-Eicosatriynoic acid]",scaled lipid accumulation score,[4],≤ -0.021 (inactive)
"CCCCCCCCC#CCC#CCC#CCCCC(=O)O [5,8,11-Eicosatriynoic Acid]",scaled lipid accumulation score,[4],0.059 (inactive)
CCCCCCCCCCCCCCCC(=O)N[C@@H](COP(=O)(O)O)C(=O)O,scaled lipid accumulation score,[4],≤ -0.021 (inactive)
O=C(CCc1ccncc1)NNC(=O)N1Cc2ccccc2Oc2ccc(Cl)cc21,scaled lipid accumulation score,[1],0.105 (inactive)
CN(C)CCC(c1ccc(Cl)cc1)c1ccccn1.O=C(O)/C=C\C(=O)O (configuration not stated),scaled lipid accumulation score,[1],0.891 (active)
CN(C)CC[C@@H](c1ccc(Cl)cc1)c1ccccn1 [Chlorpheniramine (s) maleate],scaled lipid accumulation score,[5],0.181 (inactive)
same,scaled lipid accumulation score,[1],0.005 (inactive)
CN(C)CC[C@@H](c1ccc(Cl)cc1)c1ccccn1 [Dexchlorpheniramine maleate],scaled lipid accumulation score,[5],≤ 0 (inactive)
CN(C)CCC(c1ccc(Br)cc1)c1ccccn1 (configuration not stated) [Brompheniramine hydrogen maleate],scaled lipid accumulation score,[3],0.182 (inactive)
same,scaled lipid accumulation score,[1],0.583 (inactive)
CN(C)CCC(c1ccc(Cl)cc1)c1ccccn1 (configuration not stated) [Chlorpheniramine maleate],scaled lipid accumulation score,,0.469 (inactive)
same,scaled lipid accumulation score,library stock concentration: 7.3 mM,0.251 (inactive)
CN(C)CCC(c1ccc(Br)cc1)c1ccccn1 (configuration not stated) [Brompheniramine maleate],scaled lipid accumulation score,,0.343 (inactive)
same,scaled lipid accumulation score,[1],0.275 (inactive)
CN(C)CC[C@@H](c1ccc(Cl)cc1)c1ccccn1,scaled lipid accumulation score,[1],0.377 (inactive)
CN(C)CCC(c1ccc(Cl)cc1)c1ccccn1 (configuration not stated) [Chlorpheniramine],scaled lipid accumulation score,[1],≤ 0 (inactive)
CN(C)CCC(c1ccc(Cl)cc1)c1ccccn1 (configuration not stated) [Chlorpheniramine Maleate],scaled lipid accumulation score,[3],0.106 (inactive)
same,scaled lipid accumulation score,[1],≤ 0 (inactive)
"CN(C)CCC(c1ccc(Br)cc1)c1ccccn1 (single isomer, unassigned; (+)) [(+)-Brompheniramine maleate]",scaled lipid accumulation score,[1],0.351 (inactive)
CN(C)CCC(c1ccc(Br)cc1)c1ccccn1.O=C(O)/C=C\C(=O)O (configuration not stated),scaled lipid accumulation score,[1],0.9 (active)
CCOc1nc2cccc(C(=O)OC(C)OC(=O)OC3CCCCC3)c2n1Cc1ccc(-c2ccccc2-c2nn[nH]n2)cc1 (configuration not stated) [Candesartan cilextil],scaled lipid accumulation score,[1],≤ -0.027 (inactive)
CCOc1nc2cccc(C(=O)OC(C)OC(=O)OC3CCCCC3)c2n1Cc1ccc(-c2ccccc2-c2nn[nH]n2)cc1 (configuration not stated) [Candesartan Cilexetil],scaled lipid accumulation score,[3],≤ 0 (inactive)
same,scaled lipid accumulation score,[1],≤ 0 (inactive)
C/C=C/c1ccc(OC)cc1 [Anethole],scaled lipid accumulation score,[1],0.104 (inactive)
same,scaled lipid accumulation score,[6],≤ 0 (inactive)
"C/C=C/c1ccc(OC)cc1 [Anethole, trans-]",scaled lipid accumulation score,[6],≤ -0.006 (inactive)
CCCCC/C=C\C\C=C/C=C/C=C/[C@@H](SC[C@H](N)C(=O)O)[C@@H](O)CCCC(=O)O [Leukotriene E4],scaled lipid accumulation score,library stock concentration: 100 uM,0.015 (inactive)
C[C@]1(c2nc3c(C(N)=O)cccc3[nH]2)CCCN1 [Veliparib (ABT-888)],scaled lipid accumulation score,[3],≤ 0 (inactive)
same,scaled lipid accumulation score,[1],≤ 0 (inactive)
C[C@]1(c2nc3c(C(N)=O)cccc3[nH]2)CCCN1 [Veliparib],scaled lipid accumulation score,[7],0.0075 (inactive)
same,scaled lipid accumulation score,[8],≤ -0.0045 (inactive)
same,scaled lipid accumulation score,[9],≤ -0.0045 (inactive)
same,scaled lipid accumulation score,[1],≤ -0.0045 (inactive)
CCCCCCCC/C=C\C/C=C\C/C=C\CCCC(=O)O [Mead acid (20:3 n-9)],scaled lipid accumulation score,[4],0.025 (inactive)
NC(=O)CCC/C=C\C[C@@H]1[C@@H](/C=C/[C@@H](O)CCc2ccccc2)[C@H](O)C[C@@H]1O [17-phenyl trinor Prostaglandin F2.alpha. amide],scaled lipid accumulation score,[4],≤ 0 (inactive)
CS(=O)(=O)CCNCc1ccc(-c2ccc3ncnc(Nc4ccc(OCc5cccc(F)c5)c(Cl)c4)c3c2)o1.Cc1ccc(S(=O)(=O)O)cc1.Cc1ccc(S(=O)(=O)O)cc1 [listing 1 of 2 here],scaled lipid accumulation score,[3],1.36 (active)
same,scaled lipid accumulation score,[1],1.55 (active)
CS(=O)(=O)CCNCc1ccc(-c2ccc3ncnc(Nc4ccc(OCc5cccc(F)c5)c(Cl)c4)c3c2)o1.Cc1ccc(S(=O)(=O)O)cc1.Cc1ccc(S(=O)(=O)O)cc1 [listing 2 of 2 here],scaled lipid accumulation score,[1],1.23 (active)
CCCCC[C@H](O)/C=C/[C@@H]1[C@@H](C/C=C/CCCC(=O)O)[C@@H](O)C[C@H]1O [5-trans Prostaglandin F2.alpha. (tromethamine salt)],scaled lipid accumulation score,[4],≤ 0 (inactive)
CCCCC[C@H](O)/C=C/[C@@H]1[C@@H](C/C=C/CCCC(=O)O)[C@@H](O)C[C@H]1O [5-trans Prostaglandin F2.alpha.],scaled lipid accumulation score,[4],≤ 0 (inactive)
CC(C)(C)n1nc(Cc2cccc3ccccc23)c2c(N)ncnc21,scaled lipid accumulation score,[4],≤ 0 (inactive)
CCCCC[C@@](C)(O)/C=C/[C@H]1C(=O)C[C@H](O)[C@@H]1C/C=C\CCCC(=O)O [15(R)-15-methyl Prostaglandin D2],scaled lipid accumulation score,[4],≤ 0 (inactive)
CCCCCCCCCCCCCC(=O)N[C@H](C)[C@@H](O)c1ccccc1 [D-erythro-MAPP],scaled lipid accumulation score,[4],≤ 0 (inactive) and 0.048 (inactive)
CC1(C2CCCC2)Cc2cc(OCC(=O)O)c(Cl)c(Cl)c2C1=O (configuration not stated),scaled lipid accumulation score,[1],≤ -0.055 (inactive)
same,scaled lipid accumulation score,library stock concentration: 14 mM,≤ -0.021 (inactive)
N[C@@H](C(=O)N[C@@H]1C(=O)N2C(C(=O)O)=C(CSc3cn[nH]n3)CS[C@H]12)c1ccc(O)cc1,scaled lipid accumulation score,[1],≤ 0 (inactive)
"CCCCC/C=C/C=C1/C=CC(=O)[C@@H]1C/C=C\CCCC(=O)O [15-deoxy-.DELTA.12,14-Prostaglandin A2]",scaled lipid accumulation score,[4],≤ 0 (inactive)
CCC(=O)c1ccc2c(c1)N(CCCN(C)C)c1ccccc1S2.Cl [Propionylpromazine hydrochloride],scaled lipid accumulation score,[1],0.862 (active)
CC(=O)c1ccc2c(c1)N(CCCN(C)C)c1ccccc1S2.O=C(O)/C=C\C(=O)O [Acepromazine maleate],scaled lipid accumulation score,[1],0.989 (active)
CC(=O)c1ccc2c(c1)N(CCCN(C)C)c1ccccc1S2 [Acepromazine maleate],scaled lipid accumulation score,library stock concentration: 4.5 mM,0.524 (inactive)
CC(=O)c1ccc2c(c1)N(CCCN(C)C)c1ccccc1S2 [Acetopromazine maleate salt],scaled lipid accumulation score,,0.726 (inactive)
CC#CCC(C)[C@@H](O)/C=C/[C@@H]1[C@H]2C/C(=C\CCCC(=O)O)C[C@H]2C[C@H]1O (stereo partly drawn) [5-cis-15(R)-Iloprost],scaled lipid accumulation score,[4],≤ 0 (inactive)
CN(C)[C@@H]1C(O)=C(C(N)=O)C(=O)[C@@]2(O)C(O)=C3C(=O)c4c(O)cccc4[C@@](C)(O)[C@H]3[C@H](O)[C@@H]12 [Oxytetracycline hydrochloride],scaled lipid accumulation score,[1],≤ 0 (inactive)
CN(C)[C@@H]1C(O)=C(C(N)=O)C(=O)[C@@]2(O)C(O)=C3C(=O)c4c(O)cccc4[C@@](C)(O)[C@H]3[C@H](O)[C@@H]12 [Oxytetracycline],scaled lipid accumulation score,library stock concentration: 4 mM,0.025 (inactive)
same,scaled lipid accumulation score,[1],≤ 0 (inactive)
CN(C)[C@@H]1C(O)=C(C(N)=O)C(=O)[C@@]2(O)C(O)=C3C(=O)c4c(O)cccc4[C@@](C)(O)[C@H]3[C@H](O)[C@@H]12 [Oxytetracycline dihydrate],scaled lipid accumulation score,,0.056 (inactive)
C[C@@H](O)CN(CCN(C[C@@H](C)O)C[C@@H](C)O)C[C@@H](C)O,scaled lipid accumulation score,[1],≤ 0 (inactive)
NNC(=O)c1ccncc1.Nc1ccc(C(=O)O)c(O)c1 [Pasiniazid],scaled lipid accumulation score,[1],≤ -0.027 (inactive)
C#CCCC[C@@H](O)CCCCCCCCCCC(=O)O [12(S)-hydroxy-16-Heptadecynoic Acid],scaled lipid accumulation score,[4],≤ 0 (inactive)
COC(=O)CCSCc1ccc(-c2onc(C)c2NC(=O)OC(C)c2ccccc2Cl)cc1 (configuration not stated),scaled lipid accumulation score,[3],0.07 (inactive)
same,scaled lipid accumulation score,[1],≤ 0 (inactive)
Clc1ccc(Cn2c(CN3CCCC3)nc3ccccc32)cc1 [Clemizole hydrochloride],scaled lipid accumulation score,,0.205 (inactive)
Cl.Clc1ccc(Cn2c(CN3CCCC3)nc3ccccc32)cc1 [Clemizole hydrochloride],scaled lipid accumulation score,[1],0.991 (active)
O=C(O)c1c(Sc2ccccc2)c2cc(Cl)ccc2n1Cc1ccc(Cl)cc1,scaled lipid accumulation score,[1],≤ -0.001 (inactive)
CCCCCC(O)C=CC1C2CC(CO2)C1CC=CCCCC(=O)O (configuration not stated),scaled lipid accumulation score,[4],≤ 0 (inactive) and ≤ -0.021 (inactive)
COCC[n+]1c2c(n(Cc3cnccn3)c1C)C(=O)c1ccccc1C2=O [YM155 (Sepantronium Bromide)],scaled lipid accumulation score,[3],0.529 (inactive)
same,scaled lipid accumulation score,[1],0.748 (inactive)
N#Cc1c(C2CCNCC2)cc(-c2c(O)cccc2OCC2CC2)nc1N [IKK-2 Inhibitor VIII],scaled lipid accumulation score,[3],0.136 (inactive)
Cl.N#CC1=C(N)NC(=C2C(=O)C=CC=C2OCC2CC2)C=C1C1CCNCC1,scaled lipid accumulation score,[1],1.09 (active)
N#Cc1c(C2CCNCC2)cc(-c2c(O)cccc2OCC2CC2)nc1N,scaled lipid accumulation score,[7],≤ -0.016 (inactive)
same,scaled lipid accumulation score,[8],≤ -0.016 (inactive)
same,scaled lipid accumulation score,[9],0.483 (inactive)
